Bioassay records: PubChem BioAssay, National Center for Advancing Translational Sciences (NCATS)
Bst PK mod: Pyruvate Kinase; purified pyruvate kinase, luminescence ATP production; ribose 5-phosphate activator present at AC10; Potency, µM; hit rate 1.2% among 51,000; AID 361, 2006; in the data active means potency below about 11 µM; inconclusive means mostly about 12 µM to 25 µM;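 the screen sought inhibitors and activators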;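 further: potency means the concentration at half of the fitted maximal effect; scaled between full activation by ribose 5 phosphate and full inhibition by luteolin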
USP2a inh: qHTS Assay for Inhibitors of Ubiquitin-specific Protease USP2a | Potency, µM (doses to about 38.3 µM), for the others: top-dose activity change, negative = inhibition, hits mostly inhibitors | USP2a enzymatic assay, qHTS inhibition | Ubiquitin carboxyl-terminal hydrolase 2 (Homo sapiens), O75604 | hit rate 0.1% among 60,000; further: potency means the concentration at half of the fitted maximal effect; nearly all actives have a fitted effect of over 60% in size
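Coupled readout: USP2-cleaved Ub-PLA2 (20nM final) turns over NBD C6-HPC (20uM final), Ex 460nm/Em 535nm after 2.5 h, time-zero read flagging artifacts. Enzyme (20nM final, pH 8.0 Tris) given 30 min RT with compound first; NEM defines full inhibition.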
Tau filament bind: qHTS Assay for Tau Filament Binding; Microtubule-associated protein tau (Homo sapiens), P10636; recombinant tau filaments, thioflavin S fluorescence, 15 h; filaments grown with octadecylsulfate alongside compound; Potency, µM (top dose mostly 57.1 µM), for the others: top-dose activity change, negative = inhibition; hit rate 2% among 71,000; AID 596, 2007;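 further: potency means the concentration at half of the fitted maximal effect; on the % scale 0 is the no-effect control and ±100 the full control effect; actives lower thioflavin S fluorescence by blocking filaments or displacing dye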
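His-tagged recombinant human tau (exons 2, 3 and 10 included), 1 uM, was induced to fibrillize by 30 uM sodium octadecylsulfate with compound present. After 15 h at 37 C, thioflavine S fluorescence (ex 450, em 510 nm) was read.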
15-hLO inh: qHTS Assay for Inhibitors of 15-hLO (15-human lipoxygenase); Polyunsaturated fatty acid lipoxygenase ALOX15 (Homo sapiens), P16050; purified 15hLO-1, xylenol orange hydroperoxide absorbance; Potency, µM (series often up to 57.1 µM), for inactives: top-dose activity change, negative = inhibition, hits mostly inhibitors; hit rate 1.4% among 74,000; AID 887, 2007; further: potency means the concentration at half of the fitted maximal effect; on the % scale 0 is the no-effect control and ±100 the full control effect; nearly all actives have a fitted effect of over 55% in size
Target sequence (P16050 whole entry, looked up): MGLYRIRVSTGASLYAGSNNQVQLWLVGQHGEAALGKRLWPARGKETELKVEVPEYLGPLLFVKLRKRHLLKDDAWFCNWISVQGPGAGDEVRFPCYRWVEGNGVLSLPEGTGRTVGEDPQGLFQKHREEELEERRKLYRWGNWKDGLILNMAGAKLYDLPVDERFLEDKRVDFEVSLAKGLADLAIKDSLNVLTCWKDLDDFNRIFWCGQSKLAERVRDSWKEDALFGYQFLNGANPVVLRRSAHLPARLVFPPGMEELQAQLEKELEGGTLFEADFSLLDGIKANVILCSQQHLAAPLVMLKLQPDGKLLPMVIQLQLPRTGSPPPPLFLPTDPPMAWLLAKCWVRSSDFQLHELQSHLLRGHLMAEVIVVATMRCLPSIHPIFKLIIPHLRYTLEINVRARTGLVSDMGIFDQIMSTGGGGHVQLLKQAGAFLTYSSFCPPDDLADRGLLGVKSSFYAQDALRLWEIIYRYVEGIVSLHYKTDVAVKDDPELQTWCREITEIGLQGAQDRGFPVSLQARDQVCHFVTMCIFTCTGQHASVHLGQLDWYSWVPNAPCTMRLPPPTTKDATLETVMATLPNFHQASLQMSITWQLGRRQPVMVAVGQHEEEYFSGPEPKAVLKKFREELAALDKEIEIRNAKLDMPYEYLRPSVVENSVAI
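Purified human 15hLO-1 (40 nM final) in 25 mM Hepes pH 7.5, 0.01% Triton X-100 was preincubated with compound 15 min at room temperature, then reacted 6 min with 50 uM arachidonic acid; hydroperoxide detected by Fe-XO, 573/405 nm absorbance ratio.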
Hsp90 Hop PPI: qHTS Assay for Disrupters of an Hsp90 Co-Chaperone Interaction; Potency, µM (series often up to 57 µM), for the others: top-dose activity change, negative = inhibition; hit rate 0.44% among 71,000; Hsp90 C-terminal peptide / TPR2A (Hop) interaction, human; AlphaScreen TPR2A-His6 binding biotin-Hsp90 C-terminal peptide; active means well fitted curve in either direction with a large enough effect; inconclusive means small, poorly fitted or top-dose-only effect, or another doubt; further: potency means the concentration at half of the fitted maximal effect; on the % scale 0 is the no-effect control and ±100 the full control effect
GBA mod: Glucocerebrosidase. Lysosomal acid glucosylceramidase (Homo sapiens), P04062. purified enzyme, resorufin glucoside fluorescence (screen aimed at inhibitors), 20 min. Potency, µM. hit rate 1.1% among 48,000. AID 360, 2006; in the data active means potency below about 15 µM; inconclusive means mostly about 16 µM to 33 µM;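 further: potency means the concentration at half of the fitted maximal effect; the screen sought inhibitors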
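Compounds titrated against 0.2 nM normal enzyme, 30 uM resorufin beta-D-glucopyranoside substrate, citrate/phosphate buffer with taurocholate and tween-20, pH 5.9. Reaction ran 20 min at room temperature; fluorescence (Ex 548/Em 600) gave AC50.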
Hsp90 TPR2A CRC: Confirmation Concentration-Response Assay and Counterscreen for Disrupters of an Hsp90 Co-Chaperone Interaction | hit rate 100% among 45 | shares compounds with Hsp90 Hop PPI | AlphaScreen TPR2A-His6 / biotin-Hsp90 peptide binding | activity, negative = inhibition, % at 40 µM or 46 µM, hits read low | AID 632, 2007;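 active means compound lowering the Hsp90 and TPR2A binding signal, whether or not the linker counterscreen also flagged it as an artifact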
tau ThS displ: Tau ThS binding assay | shares compounds with Tau filament bind | recombinant tau filaments, Thioflavin S fluorescence displacement | Potency, µM | hit rate 40% among 60 | AID 911, 2007; calls by dose curve
aSyn ThS displ: Alpha-synuclein ThS binding assay | Potency, µM | recombinant alpha-synuclein fibrils, ThS fluorescence displacement | AID 937, 2007 | shares compounds with Tau filament bind | hit rate 40% among 60; calls by dose curve
Abeta ThS bind: Beta amyloid ThS binding assay; shares compounds with Tau filament bind; Abeta1-42 fibrillization, thioflavin S fluorescence, overnight 37 C; Potency, µM; hit rate 50% among 60; calls by dose curve
* marks the source's active call; other numbers are inactive results; ! = not confirmed by another sample; [ ] = dose if it differs, or a comment. An excerpt weighted towards active compounds, which were near 4.6% of everything screened. Unless noted, the call rests on the fitted dose curve; in most records, active means well fitted curve in the direction sought with a large enough effect; inconclusive means small, poorly fitted or top-dose-only effect, or another doubt; inactive means no such curve, though single readings can be large; an effect the other way counts as inactive or inconclusive.

`Cc1cc(NC(=O)c2cc3nc(C4CC4)cc(C(F)(F)F)n3n2)no1` gave Bst PK mod >57, USP2a inh 24.7%, Tau filament bind -7.2%, 15-hLO inh -5.4%, Hsp90 Hop PPI -3.0%, GBA mod >76.9, tau ThS displ inconclusive, aSyn ThS displ inactive and Abeta ThS bind inconclusive.
For CCOC(=O)N1CCC(n2c(SCC(=O)NCc3ccccc3)nc3ccccc3c2=O)CC1 the results were Bst PK mod >57, USP2a inh 19.3%, Tau filament bind 8.6%, 15-hLO inh -2.1%, Hsp90 Hop PPI -2.4% and GBA mod >76.9.
`N#Cc1nc(Cc2cccc3ccccc23)oc1NCCN1CCCCC1` gave Bst PK mod 6.33*, USP2a inh 19.4%, Tau filament bind 25.6%, 15-hLO inh 29.4%, Hsp90 Hop PPI 7.94µM* and Hsp90 TPR2A CRC -23.3.
Screening CCCc1nc2c(=O)n(C)c(=O)nc-2n(C)n1 returned Hsp90 TPR2A CRC active.
For Oc1c(CN2CCOCC2)cc(COCc2ccccc2)c2cccnc12 the results were Bst PK mod >57, USP2a inh 22.4%, Tau filament bind -47.9%, 15-hLO inh 23.2%, Hsp90 Hop PPI 1.58µM*, GBA mod inconclusive, Hsp90 TPR2A CRC -99.7*[alpha-screen platform artifact], tau ThS displ inactive, aSyn ThS displ inconclusive and Abeta ThS bind inactive.
CO[C@@H]1COC(=O)C/C=C\[C@H](C)COC(=O)[C@H](Cc2ccccc2)NC(=O)C/C=C\[C@H]1C was read as 15-hLO inh -2.6%[11.4 µM].
Screening Cc1cc(-c2ccc(N=Nc3ccc4c(S(=O)(=O)O)cc(S(=O)(=O)O)c(N)c4c3O)c(C)c2)ccc1N=Nc1ccc2c(S(=O)(=O)O)cc(S(=O)(=O)O)c(N)c2c1O returned Tau filament bind 3.16µM*, 15-hLO inh inconclusive, Hsp90 Hop PPI 3.98µM*, tau ThS displ 0.19µM*, aSyn ThS displ 0.774µM* and Abeta ThS bind 0.92µM*.
Screening CCCC(=O)Nc1cc2c(cc1C(=O)c1ccccc1)OCCO2 returned Bst PK mod >57, USP2a inh -1.3%, Tau filament bind -15.7%, 15-hLO inh 2.2%, Hsp90 Hop PPI -6.0% and GBA mod >76.9.
For COc1ccccc1-c1ccc2ncnc(N3CCOCC3)c2c1 the results were USP2a inh 7.0%, Tau filament bind 11.1%, 15-hLO inh -0.7% and Hsp90 Hop PPI 6.0%.
Screening CN(C)c1ccc(C(=C2C=CC(=[N+](C)C)C=C2)c2c(O)c(S(=O)(=O)O)cc3cc(S(=O)(=O)O)ccc23)cc1 returned Tau filament bind 5.9%[11.4 µM], 15-hLO inh 10.4%[11.4 µM], Hsp90 Hop PPI inconclusive, tau ThS displ inconclusive, aSyn ThS displ inactive and Abeta ThS bind inactive.
N[C@H](C(=O)O)[C@H](O)C(=O)O was read as USP2a inh -1.1%, Tau filament bind 11.6%, 15-hLO inh -13.3%[25.6 µM] and Hsp90 Hop PPI 3.0%.
For c1ccc(-c2n[nH]c(-c3ccccn3)n2)nc1 the results were USP2a inh 6.1%, Tau filament bind 6.1%, 15-hLO inh 58.6%, Hsp90 Hop PPI 0.2µM*, GBA mod >76.9 and Hsp90 TPR2A CRC -98.3*[alpha-screen platform artifact].
`CCOC(=O)N1CCN(C(=O)Nc2ccc3nc(C)c(C)nc3c2)CC1` gave USP2a inh 6.2%, Tau filament bind inconclusive, 15-hLO inh -4.6% and Hsp90 Hop PPI -3.7%.
For CCOc1cc2[nH]c(=O)n(CCCCC(=O)NC3CCCCC3)c(=O)c2cc1OCC the results were Bst PK mod >57, USP2a inh 3.0%, Tau filament bind -39.1%, 15-hLO inh 7.5%, Hsp90 Hop PPI inconclusive, GBA mod >76.9, tau ThS displ inactive, aSyn ThS displ inactive and Abeta ThS bind inactive.
CN1CCc2c(sc3c2C(=O)NC(c2ccccn2)N3)C1 (stereo unspecified) was read as Bst PK mod inactive, USP2a inh 17.4%, Tau filament bind inactive, 15-hLO inh 14.1%, Hsp90 Hop PPI 15.8µM*, GBA mod >76.9 and Hsp90 TPR2A CRC -81.3*[alpha-screen platform artifact].
Screening COC(=O)Cc1cc(=O)n(-c2nc3ccccc3[nH]2)[nH]1 returned Bst PK mod >57, USP2a inh 19.5%, Tau filament bind -10.9%, 15-hLO inh 36.9%, Hsp90 Hop PPI 7.94µM*, GBA mod >76.9 and Hsp90 TPR2A CRC -99.5*[alpha-screen platform artifact].
Screening Cc1c(C(O)CN2CCN(Cc3ccc4c(c3)OCO4)CC2)c2ccccc2n1C (stereo unspecified) returned Bst PK mod >57, USP2a inh 33.9%, Tau filament bind -19.7%, 15-hLO inh -21.1%, Hsp90 Hop PPI -10.3% and GBA mod >76.9.
Nc1ccc(Nc2ccccc2N)cc1 was read as USP2a inh 25.1%, Tau filament bind -120.0%, 15-hLO inh inconclusive, Hsp90 Hop PPI inconclusive, tau ThS displ 2.77µM*, aSyn ThS displ 2.32µM* and Abeta ThS bind 2.05µM*.
CCCc1nc2n[nH]c(N)c2c2c1CCC2 was read as Bst PK mod >57, USP2a inh -0.7%, Tau filament bind 0.0%, 15-hLO inh 5.5%, Hsp90 Hop PPI -2.5% and GBA mod >76.9.
O=C(c1ccncc1)N1CCC2(CC1)CCN(c1ccc(-c3ccccc3)cc1)CC2 was read as USP2a inh 45.9%, Tau filament bind -29.3%, 15-hLO inh -3.6% and Hsp90 Hop PPI -5.4%.
Screening Nc1c(N=Nc2ccc(-c3ccc(N=Nc4cc(S(=O)(=O)O)c5ccccc5c4N)cc3)cc2)cc(S(=O)(=O)O)c2ccccc12 returned tau ThS displ 0.29µM*, aSyn ThS displ 0.423µM* and Abeta ThS bind 2.35µM*.
Nc1nnc(SCc2cccc(C(F)(F)F)c2)s1 was read as USP2a inh 7.2%[7.66 µM], Tau filament bind -11.7%[11.4 µM], 15-hLO inh -6.8%[11.4 µM] and Hsp90 Hop PPI -5.9%[11 µM].
For CCOc1ccc(C2c3c(oc4ccccc4c3=O)C(=O)N2c2ccc(C)cn2)cc1OC (stereo unspecified) the results were Tau filament bind 3.98µM*, 15-hLO inh -1.1% and Hsp90 Hop PPI -5.7%.
